This note sets out measurements from PubChem BioAssay AID2732 (Emory University Molecular Libraries Screening Center, 2010).

In all, about 220,000 compounds went through this assay and about 8,200 (3.7%) were called active. The sample holds actives, similar compounds and a random draw of the others, so the mix is not that of the screen.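 How the source made its calls: active means compounds that reduced the stress-induced luciferase reporter signal by more than about 70% of percent inhibition (limit read from the data); inactive means the rest.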 Residues, ends and D or L forms follow the SMILES beside them. *: point of attachment. Bz = O=C(c1ccccc1)*

The assay in a line: inhibitors of CHOP promoter induction, primary screen, cell-based, unfolded protein response, luciferase reporter (AID 2732).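 Further: 0% = tunicamycin plus vehicle and 100% = wells without tunicamycin.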 As to conditions: CHO-K1 CHOP-promoter luciferase, tunicamycin-induced, 15-18 h; at 10 µM; active compounds read high.
Consider `NCCCCCC(=O)N/N=C/c1ccc2nccnc2c1`, for which the inhibition is 16.6% (inactive).

Turning to `Clc1ccc(Cc2nnc(-c3cccs3)o2)cc1`, the inhibition was -8.41% (inactive).

Consider `COc1ccc(C2c3ccc(O)cc3Oc3ncn(CCCO)c(=N)c32)cc1OC` (centres undefined), for which the inhibition was 11.6% (inactive).

As to `O=C(O)C1CCN(C(=O)c2cc(F)cc3c2OCOC3)CC1`, the inhibition was 12.2% (inactive).

For `CC(=O)c1ccc2c(c1)OCCOCCOc1ccc(C(C)=O)cc1OCCOCCO2`, the inhibition was 1.66% (inactive).

For `Cn1c(=NC(=O)c2ccc3c(c2)OCCO3)sc2cc(S(C)(=O)=O)ccc21`, the inhibition was 91.9% (active).

As to `Cc1ccc2[nH]c(=O)c(-c3nc4c(C)cccn4c3NCc3ccco3)cc2c1`, the inhibition is 95.7% (active).

As for `CCS(=O)(=O)Nc1cccc(-c2cc(-c3ccccc3)c3cc(C)ccc3n2)c1`, the inhibition is 78.8% (active).

With `Cc1ccc(S(=O)(=O)NC(=O)Nc2nc(-c3ccc(F)c(F)c3)cs2)cc1`, the inhibition was 1.74% (inactive).

On to `O=C1N/C(=N\N=C\c2ccco2)SC1Cc1ccc(F)cc1` (centres undefined), for which the inhibition is 2.81% (inactive).

`O=C(NC1CCCCC1)c1cc(C2CC2)on1`: the inhibition is 1.58% (inactive).

For `O=C1OC(/C=C/c2ccccc2)=NC/1=C/c1ccco1`, the inhibition is 0.75% (inactive).

Regarding `O=C1CC2(CC(c3ccc(Cl)cc3)=NO2)C(=O)N1c1ccccc1` (centres undefined), the inhibition is 18.6% (inactive).

As to `O=C1[C@@H]2C(c3cccnc3)=NO[C@@H]2C(=O)N1c1ccc(Cl)cc1Cl`, the inhibition is 19.2% (inactive).

Turning to `Cc1c([N+](=O)[O-])c(N)nn1C`, the inhibition was 4.08% (inactive).

Consider `O=c1c(-c2ccc3c(c2)OCCO3)c(C(F)(F)F)oc2cc(O)cc(O)c12`, for which the inhibition was 13.2% (inactive).

For `Cc1ccc(Cl)c(OCC(=O)NN2CCN(C)CC2)c1`, the inhibition was 5.66% (inactive).

Regarding `C/C(=N\NC(=O)c1cc2c(s1)CCC(C)C2)c1cccnc1` (centres undefined), the inhibition was 6.64% (inactive).

As for `Cc1ccc(-c2nnc(-c3ccc(NC(=O)c4cccs4)cc3)o2)cc1`, the inhibition was 89% (active).

Consider `Cc1noc(C)c1CSCC(=O)Nc1nc2ccc(Oc3ccccc3)cc2s1`, for which the inhibition is 80.2% (active).

As for `O=C(NCc1ccc(F)cc1)C1CCC(CNc2c(N3CCOCC3)c(=O)c2=O)CC1` (centres undefined), the inhibition was -4.35% (inactive).

Take `Cc1ccccc1NC(=O)Nc1ccccc1N1CCCCC1`: the inhibition is 28.6% (inactive).

As to `COc1cccc(N2C(=O)CC(N3CCc4ccccc4C3)C2=O)c1` (centres undefined), the inhibition was -8.87% (inactive).

For `Cc1c(NC(=O)C(=O)N/N=C/c2cccs2)c(=O)n(-c2ccccc2)n1C`, the inhibition was 9.69% (inactive).

On to `O=c1oc(-c2ccccc2NS(=O)(=O)c2ccc(Cl)cc2)nc2ccccc12`, for which the inhibition was 21% (inactive).

Take `COC(=O)c1cc(N2CCNCC2)nc2ccccc12`: the inhibition is 19.8% (inactive).

Consider `CCOC(=O)CN/C=C(\C#N)c1ccc(F)cc1`, for which the inhibition was -6.58% (inactive).

With `O=c1c(/C=N/O)coc2ccc(Cl)cc12`, the inhibition was 3.04% (inactive).

Turning to `O=C(CCl)N(Cc1cccc([N+](=O)[O-])c1)c1cccc(Cl)c1`, the inhibition is 105% (active).

`Cc1cccc(N2CCN(C(=O)c3ccccc3NC(=O)C3CCCCC3C(=O)O)CC2)c1` (centres undefined): the inhibition is 13.9% (inactive).

Take `Cc1ccc(C)c2[nH]c(=O)c(CN(Cc3cccnc3)C(=S)NCc3ccco3)cc12`: the inhibition is 2.47% (inactive).

Turning to `Nc1nonc1-c1nc2ccccc2n1Cc1ccc(F)cc1`, the inhibition was 84.3% (active).

As to `Cc1cccc(OCc2nnc(SCc3nc4cc(C(F)(F)F)ccc4c(=O)[nH]3)o2)c1`, the inhibition is 104% (active).

Regarding `COc1ccc(/C(C)=N/N2CCOCC2)c(O)c1`, the inhibition was 4.65% (inactive).

On to `CCn1c(SCC(=O)Nc2nc3ccc(OC)cc3s2)nnc1-c1ccoc1C`, for which the inhibition is 14.3% (inactive).

For the compound `Cc1ccc(C(=O)NNC(=O)c2cccs2)cc1`, the inhibition is -31.6% (inactive).

Regarding `O=C(Nc1ccc(-c2csc(Nc3cccc(C(F)(F)F)c3)n2)cc1)c1cccc(C(F)(F)F)c1`, the inhibition is 21.4% (inactive).

With `Cc1nn(-c2ccccc2)c(=O)c2noc(C)c12`, the inhibition was 1.49% (inactive).

`O=C(NCCc1ccccc1)Oc1ccc(Cl)cc1`: the inhibition is -12.7% (inactive).

Turning to `C=CCn1cc(-c2cccc(C(F)(F)F)c2)cc(C#N)c1=O`, the inhibition is 5.76% (inactive).

As to `COCCNC(=S)N1CCN(C)CC1`, the inhibition is -18.1% (inactive).

As for `O=C(COc1cc(Cl)c(Cl)cc1Cl)NCCc1ccccn1`, the inhibition was -12.8% (inactive).

`COc1cccc(NS(=O)(=O)c2ccc3[nH]cc(C(=O)NCCCOC(C)C)c(=O)c3c2)c1`: the inhibition is -0.02% (inactive).

`CCNc1nc(NCC)nc(N/N=C/c2ccc(O)c(OC)c2)n1`: the inhibition is -5.61% (inactive).

Turning to `CCc1nnc(NC(=O)c2cccc(S(=O)(=O)N(C)c3ccc(OC)cc3)c2)s1`, the inhibition was 28.5% (inactive).

In the case of `O=C(Nc1nc2ccc([N+](=O)[O-])cc2s1)c1ccncc1`, the inhibition was -12.2% (inactive).

Take `CCOC(=O)c1c(N)sc2c1CCCC2=O`: the inhibition is 4.68% (inactive).

On to `C/C(CC(C)C)=N\Oc1nc(C)cc(C)n1`, for which the inhibition is -11.9% (inactive).

Turning to `CC(C)c1nc(SCC(=O)NC(=O)NC(C)(C)C)n[nH]1`, the inhibition was 18.7% (inactive).

As for `Cc1ccc(NC(=O)NC(=O)N(C2CCCCC2)S(=O)(=O)c2ccccc2)cc1`, the inhibition was 84% (active).

For `O=C(Nc1ccc(F)cc1F)N1CCCN(CCOc2ccccc2)CC1`, the inhibition is -11% (inactive).

In the case of `O=C(Nc1ccc(F)c(Cl)c1)C1CCN(S(=O)(=O)c2cccnc2)CC1`, the inhibition is 24.3% (inactive).

Regarding `O=C(NC(Cc1ccccc1)C(=O)N1CCCC1C(=O)O)c1ccccc1` (stereo not drawn) (Bz-Phe-Pro-OH; configuration not given here), the inhibition was -0.39% (inactive).

Turning to `O=C(CSCC(=O)Nc1cccc([N+](=O)[O-])c1)Nc1ccccc1`, the inhibition was -4.34% (inactive).

Regarding `O=C(O)C(NS(=O)(=O)c1cccc2nsnc12)c1ccccc1` (centres undefined), the inhibition was 16% (inactive).

For `Clc1cccc(-c2nc(NCC3CCCO3)c3ccccc3n2)c1` (centres undefined), the inhibition was 14.2% (inactive).

Turning to `Cc1ccc(C(=O)N2CCN(C3CCCCC3)CC2)s1`, the inhibition was 12.7% (inactive).

Turning to `O=C(NCCN1CCOCC1)c1ccc2c(c1)N(Cc1ccc(Cl)cc1)CCS2`, the inhibition was 15% (inactive).

In the case of `O=c1cc(N2CCCCC2)c(-c2ccccc2)nn1Cc1cccc(F)c1`, the inhibition is 74.7% (active).

With `O=C(Nc1nc2ccc([N+](=O)[O-])cc2s1)c1ccc(S(=O)(=O)N2CCCc3ccccc32)cc1`, the inhibition is 80.6% (active).

As for `CN(C)CCCn1c(SCCN2C(=O)c3ccccc3C2=O)nc2ccccc2c1=O`, the inhibition was 4.6% (inactive).

In the case of `CC(C)(C)NC(=O)/C(=C/c1cccnc1)NC(=O)c1ccco1`, the inhibition was 12.6% (inactive).

On to `O=C(N/N=C/c1cccc2cccnc12)[C@H]1C[C@@H]1c1ccccc1`, for which the inhibition is 52.4% (inactive).

Consider `CN(C)c1nc(=Nc2cccc(Cl)c2)ss1`, for which the inhibition is 74.4% (active).
